# Source: PubChem
# miR-21 act = qHTS Assay for Modulators of miRNAs and/orActivators of miR-21; HeLa miR-21 FLuc reporter, luciferase, 48 h; Potency, µM (highest dose often 38.3 µM), without a hit: at the highest dose activity change, positive = activation, actives largely listed as activators; 340,000 tested, under 10 active; AID 2288, 2010;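 also: % of control where 0% means no effect; miR-21 action dims this reporter so a rising signal means less miR-21 action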
#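 Luminescence from a firefly luciferase reporter carrying a miR-21 binding site downstream, stably expressed under a CMV promoter in HeLa cells that make miR-21 endogenously, reports miRNA modulation after 48 h compound exposure up to approximately 40uM final.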
# Nrf2 activator = qHTS of Nrf2 Activators; Potency, µM (titrated, usually from 46.1 µM), inactives show at the top dose activation, usual class: activators; AREc32 ARE-luciferase reporter (MCF7-derived line), luminescence, 24 h; 410,000 tested, 0.31% active; also: potency is read from the fitted curve at half-maximal effect; % of control where 0% means no effect; nearly all actives have a fitted effect of over 65% in size
#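 Each well held 1000 AREc32 cells, which were incubated with compound for 24 hr at 37 deg C after overnight attachment, and ARE reporter activity was quantified by firefly luciferase luminescence.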
# TCR activator = Activators of T cell receptors: qHTS campaign. 330,000 tested, under 10 active. Potency, µM (doses to about 9.22 µM), for the others: top-dose activation of IL-2 secretion, usual class: activators. AID 504894, 2011. primary human leukocytes, anti-CD3, IL-2 HTRF, 48 h; also: % of control where 0% means no effect
#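 Compounds are tested in HTS on primary human leukocytes co-incubated with a-CD3 beads for 48 hr. IL-2 output is measured by time-resolved FRET.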
# A549 tox = Nrf2 qHTS screen for inhibitors: counterscreen for cytotoxicity; A549 ARE-Fluc cells, CellTiter-Fluor viability, 18-24 h; Potency, µM (series often up to 46 µM), inactives show top-dose activity change, negative = cytotoxicity, hits mostly inhibitors; 390,000 tested, 0.16% active; also: potency is read from the fitted curve at half-maximal effect; % is scaled to controls: 0 for no effect and ±100 for the full control effect
#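 A549 ARE_Fluc cells in 5% FBS OPTI-MEM were exposed to compounds in concentration-response for 18-24 h at 37 deg C. Viability was read by CellTiter-Fluor fluorescence (Ex 405/Em 525) after 30 min, before the luciferase read.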
# Nrf2 inh = Nrf2 qHTS screen for inhibitors; A549 ARE-Fluc reporter, luciferase luminescence, 18-24 h; Potency, µM (highest dose often 46 µM), for inactives: top-dose activity change, negative = inhibition, most hits filed as inhibitors; 360,000 tested, 2.1% active; AID 504444, 2011; also: potency is read from the fitted curve at half-maximal effect; % is scaled to controls: 0 for no effect and ±100 for the full control effect; nearly all actives have a fitted effect of over 60% in size
#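 Two sequential reads on A549 ARE_Fluc cells exposed to compound for 18-24 h: a CellTiter-Fluor fluorescence read for viability, then a luciferase luminescence read for Nrf2/ARE activity.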
# ClpP mod = qHTS Assay for Activators of ClpP; purified B. subtilis ClpP, FRET peptide cleavage, 20 min; Potency, µM (doses to about 57.5 µM), without a hit: top-dose activity change, negative = active; ATP-dependent Clp protease proteolytic subunit (Bacillus subtilis (strain 168)), P80244; 340,000 tested, 1.9% active; active = well fitted falling curve with a large enough effect; inconclusive = small, poorly fitted or top-dose-only effect; inactive = no such curve, though single readings can be large or run the other way; also: potency is read from the fitted curve at half-maximal effect; the source files actives as falling curves though it sought activators and does not explain the sign; nearly all actives have a fitted effect of over 65% in size
# Target sequence (P80244 whole entry, looked up): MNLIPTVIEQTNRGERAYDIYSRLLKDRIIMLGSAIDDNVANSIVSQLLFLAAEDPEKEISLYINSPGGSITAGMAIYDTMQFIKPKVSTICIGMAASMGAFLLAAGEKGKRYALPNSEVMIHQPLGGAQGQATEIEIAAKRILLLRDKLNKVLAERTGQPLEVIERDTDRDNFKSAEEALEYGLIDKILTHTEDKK
#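 Buffer: 100 mM Tris/HCl pH8, 100 mM KCl, 0.05% low protease BSA, 2.5% glycerol, 0.01% Tween-20. ClpP 10 microg/mL final; 20 min RT; delta FRET normalized to ADEP and DMSO controls.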
# Starred values were filed as active, the others as inactive; ? = inconclusive; . = no result shown; ! = a repeat was not active; [ ] = remark or other dose. In the library only some 3.7% were active in any assay of this set; here they are far more common. Unless noted, calls follow the shape of the dose curve; as a rule, active = well fitted curve in the direction sought with a large enough effect; inconclusive = small, poorly fitted or top-dose-only effect, or another doubt; inactive = no such curve, though single readings can be large; an effect the other way counts as inactive or inconclusive.
SMILES,miR-21 act,Nrf2 activator,TCR activator,A549 tox,Nrf2 inh,ClpP mod
Nc1ccc(/C=C/c2ccnc3ccccc23)c(N)c1,.,.,.,.,.,-1%
Cc1ccc(-n2nc(CO)c(C(=O)NCCCCc3ccccc3)n2)cc1C,-4%,-1%,.,7%,14%,25µM*
O=C(c1cccc(S(=O)(=O)N2CCCC2)c1)c1cccc(S(=O)(=O)N2CCCC2)c1,28%,0%,4%,-15%,8.2µM*,-2%
O/N=C(/C[n+]1cccc(Br)c1)c1ccc2ccccc2c1,.,.,.,.,.,-2%
Cc1cccc(-c2noc(-c3ccc(NCc4cccnc4)c([N+](=O)[O-])c3)n2)c1,-32%,9%,.,-1%,-10%,0%
CSc1nnc(C)c(=O)n1COC(=O)COc1ccccc1C,1%,0%,2%[46.1 µM],-1%,4%,28µM*
O=C1CC(c2ccccc2)CC2=C1C1(CCCCC1)N=C(Nc1nc3ccccc3o1)N2 (configuration not stated),.,.,.,0%,10%,.
COC(=O)C1=CN(C2CC2)C=C(C(=O)OC)C1c1ccccc1OC,3%,1%,-1%,3%,-5%,32µM*
CC(C)n1c(SCC(=O)Nc2nc3c(s2)CCCC3)nc2c1c(=O)n(C)c(=O)n2C,4%,-1%,-5%[46.1 µM],-16%,23µM*,0%
CC1Oc2ccccc2OC1C(=O)Nc1ccccn1 (configuration not stated),-2%,7.1µM*,1%[46.1 µM],10%,11%,0%
O=S1(=O)CC(N2CCSCC2)CN1Cc1cn(Cc2ccc(F)cc2)nn1 (configuration not stated),.,0%,.,.,.,-3%
COc1ccc(S(=O)(=O)N2CCN(c3nc(-c4cccs4)nc4ccccc34)CC2)cc1,.,.,.,-2%,?,28µM*!
COc1ccc(-c2noc(CCC(=O)Nc3ccc(C(F)(F)F)cc3)n2)cc1,11%,0%,.,-6%,18µM*,0%
COC(=O)c1nn(-c2ccccc2)nc1-c1nn(-c2ccccc2)nc1C(=O)OC,-10%,1%,7%,2%,3%,?
CCCc1c(O)c2ccccc2[nH]c1=O,-3%,-1%,-3%,-7%,-1%,14µM*
Cc1ccc(C(=O)NCc2ccc3c(c2)CCN3C(=O)c2ccc(C)cc2)cc1,15%,0%,.,-15%,.,0%
COc1ccc(-c2nnc(NC(=O)C3CCCO3)s2)cc1 (configuration not stated),-39%,0%,-2%,-16%,27%,13µM*
CC1OC2(C)OC(=N)C1(C#N)C(C#N)(C#N)C2c1ccccc1 (configuration not stated),-2%,0%,6%[46.1 µM],13%,3%,25µM*
COC(=O)c1c[nH]c2c1-c1cc(C(=O)OCc3ccccc3)n(S(=O)(=O)c3ccc(C)cc3)c1C(=O)C2=O,.,-2%,2%,4.1µM*,4.1µM*,2%
Cc1ccc(S(=O)(=O)N2CCOCC2)cc1NC(=O)COC(=O)C1CCC1,.,0%,.,.,.,-2%
c1cc(CN2CCCCC2)cc(OCCCNc2nc3ccccc3s2)c1,.,5%,1%,-25%,10%,1%
Cc1cn2nc(N)c3ccccc3c2n1,-12%,0%,4%,-4%,-5%,28µM*
Cc1ccc(OC(C)c2nnc(N)s2)cc1Cl (configuration not stated),5%,1%,-1%,-5%,16µM*,-2%
O=c1[nH]c(=S)c2[nH]cnc2[nH]1,.,.,.,-2%,-16%,?
COC(=O)c1ccccc1NC(=O)NCc1ccccn1,-5%,1%,-10%,-14%,-10%,28µM*
SMILES,miR-21 act,Nrf2 activator,TCR activator,A549 tox,Nrf2 inh,ClpP mod
CCC(NC(=O)CCl)c1ccc(C)cc1 (configuration not stated),24%,?,0%,?,23µM*,1%
CCN(CC)S(=O)(=O)c1cc(-c2nnc(-c3ccc(Br)cc3)o2)ccc1Br,-4%,1%,-3%[46.1 µM],6%,.,-7%
CCN1C=C(C(=O)OC)C(c2cccc(OC)c2OC)C(C(=O)OC)=C1,1%,0%,.,27%,4%,32µM*
Cc1ccc(NCCCn2ccc(NC(=O)OCc3ccccc3)nc2=O)cc1C,.,5%,-2%,-2%,1%,0%
CCCCc1c(O)c2ccccc2[nH]c1=O,0%,0%,8%,-3%,?,25µM*
COc1cc(C(=O)Nc2ccc(-c3nnc(-c4ccco4)o3)cc2)cc(OC)c1OC,-23%,0%,0%,2%,16%,14%
COc1cc2[nH]c(=O)n(Cc3ccc(C(=O)NCC4CCCO4)cc3)c(=O)c2cc1OC (configuration not stated),-5%,0%,5%,0%,-13%,25µM*
Cc1ccc(C)c2[nH]c(=O)c(C(c3nnnn3CCc3ccccc3)N3CCOCC3)cc12 (configuration not stated),0%,4%,-6%,1%,-14%,28µM*
O=C(COc1ccc2c3c(c(=O)oc2c1)CCC3)NCC(O)c1ccccc1 (configuration not stated),-1%,0%,-8%,0%,-15%,?
S=C(Nc1ccccc1)Nc1ccccn1,.,10%,.,.,.,-5%
COC(=O)c1ccc(NS(=O)(=O)c2ccc3c(c2)n(C)c(=O)n3C)cc1,-8%,2%,.,-1%,-25%,0%
COC(=O)c1cc(C#N)c(NCc2ccccc2)nc1C,0%,0%,16%,7%,46%,32µM*
CCC1(CC)C(=O)C(C)(C)C(=O)OC1c1cccs1 (configuration not stated),0%,-1%,4%,-3%,-10%,28µM*
Cc1ccnc(NC(=S)N2CCN(c3cccc(C(F)(F)F)c3)CC2)c1,19%,12%,5%,?,23µM*,.
O=C1NC(=S)SC1=Cc1ccccc1Cl,.,9%,3%,?,?,.
CCC(=O)Nc1c(S(=O)(=O)c2ccccc2)c2nc3ccccc3nc2n1C(C)c1ccccc1 (configuration not stated),-4%,0%,-9%,-24%,18µM*,32µM*
CCOc1cc(S(=O)(=O)NCc2ccccc2)c(OCC)cc1-n1cnnn1,.,0%,-3%,17%,14%,32µM*
O=C(OCC#CCSc1nnc(-c2ccccc2)o1)c1cccs1,-14%,1%,0%,0%,.,-2%
CC(C)(C)c1ccc(C2CC2C(=O)N/N=C\c2ccc[nH]2)cc1 (configuration not stated),?,0%[9.22 µM],-4%,5.8µM*,1.6µM*,.
